# Source: PubChem BioAssay (EPA / NIEHS)
# Results filed as inconclusive are left out. Activity calls are given as the source filed them. The calls were made as follows: active = hit-call score of the fitted dose curve at least 0.9, where 1 is the maximum; inconclusive = response in the unintended direction; inactive = score below 0.9.
# Read-out: sulfotransferase (SULT2A), SULT2A1 (gene 6822)
# Test: CLD_SULT2A_48hr: CellzDirect (CLD) Gene Expression Assay for sulfotransferase (SULT2A) at 48 hours (AID 2283710);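 also: hits raise SULT2A1 transcript above the 0.2% DMSO vehicle baseline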
# Method: CLD_48hr is a cell-based, multiplexed-readout assay that uses hepatocyte, a human liver primary cell, with measurements taken at 48 hours after chemical dosing in a 96-well plate.CLD_SULT2A_48hr is one of 16 assay component(s) measured or calculated from the CLD_48hr assay. It is designed to make measurements of mRNA induction, a form of inducible reporter, as detected with chemiluminescence signals by Quantitative Nuclease Protection Assay (qNPA) technology.Data from the assay component CLD_SULT2A_48hr was analyzed at the endpoint, CLD_SULT2A_48hr, in the positive analysis fitting direction relative to DMSO as the negative control and baseline of activity. Using a type of inducible reporter, gain-of-signal activity can be used to understand changes in the reporter gene as they relate to the gene SULT2A1. Furthermore, this assay endpoint can be referred to as a primary readout. To generalize the intended target to other relatable targets, this assay endpoint is annotated to the transferase intended target family, where subfamily is sulfotransferase.
# Human hepatocyte cultures were treated daily for two consecutive days with fresh dosing solutions containing appropriate concentrations of the 320 ToxCast chemicals (chemical identities were blinded to CellzDirect and other ToxCast collaborators), vehicle control (0.2% DMSO), and positive control inducers as summarized in Table 1. Due to the large number of treatment groups and chemicals examined, the ToxCast chemicals were divided into two groups (spanning two independent cultures of hepatocytes from separate donor preparations (Hu778: ToxCast plates 1 and 2; Hu776: ToxCast plates 3 and 4). Each preparation of human hepatocyte cultures was treated with respective vehicle control, medium only control, set of six positive controls/reference chemicals for the five hepatic receptor pathways, and a subset of eight of the ToxCast chemicals (indoxacarb, pyrithiobac-sodium, norflurazon, cyhalofop-butyl, methomyl, thiram, acetochlor, and propiconazole). These replicate data, coupled with internal replicates designed within the blinded ToxCast chemical library, provided additional data to evaluate interindividual differences between hepatocyte preparations and their potential impact on chemical profiles.Cell morphology and integrity were evaluated using phase-contrast microscopy as an indicator of hepatocyte cell health (Tyson & Green, 1987). Cultures for each treatment group (i.e., media, vehicle [0.2% DMSO], positive control inducers [multiple concentrations], and the ToxCast chemicals [multiple concentrations]) were observed and cell morphology was assessed relative to vehicle control cultures at each harvest time point (0, 6, 24, or 48 h). […] Images were evaluated at the conclusion of the study to assess changes in cell integrity and account for the effects of chemical exposure on uncharacteristic changes in concentration-dependent gene expression profiles. The results from these determinations of apparent cytotoxicity were annotated (yes/no) alongside the corresponding qNPA data for reference.At the conclusion of each treatment period, hepatocyte cultures (96-well) were washed with 1 volume of HBSS, lysed by addition of 25 ul ArrayPlate lysis buffer (HTG, Tucson, AZ), and 70 ul/well of Denaturation Oil, denatured by incubation at 95C for 10 min, and frozen at approximately -70C until analysis by nuclease protection assay (qNPA) (Roberts et al., 2007). For qNPA analysis, cell lysates were thawed at 50C for approximately 30 min, qNPA probes were added, and samples were incubated at 95C for 10 min to begin the detection process by denaturing the target RNA, dissociating the duplexes and secondary structure hybridization. At the conclusion of the hybridization period, S1 nuclease reagent was added to each sample to digest all nonprotected nucleotides at 50C for 60-90 min. […]
SMILES,outcome,AC50
COC(=O)NS(=O)(=O)c1ccc(N)cc1,inactive,
COC(=O)N(C(=O)N1CO[C@@]2(C(=O)OC)Cc3cc(Cl)ccc3C2=N1)c1ccc(OC(F)(F)F)cc1,inactive,
C=C(C)CN(CC)c1c([N+](=O)[O-])cc(C(F)(F)F)cc1[N+](=O)[O-],inactive,
CC1(C)C(C=C(Cl)Cl)C1C(=O)OC(C#N)c1cccc(Oc2ccccc2)c1 (stereo not given),inactive,
CC1(C)CCC(=Cc2ccc(Cl)cc2)C1(O)Cn1cncn1 (stereo not given),inactive,
CC(C)N1C(=O)N(c2ccccc2)CSC1=NC(C)(C)C,,33.1 µM (active)
O=C1C2CC=CCC2C(=O)N1SC(Cl)(Cl)Cl (stereo not given),inactive,
CCOc1cc(C(C)(C)C)ccc1C1COC(c2c(F)cccc2F)=N1 (stereo not given),,7.73 µM (active)
COCc1cnc(C2=NC(C)(C(C)C)C(=O)N2)c(C(=O)O)c1 (stereo not given),inactive,
COC(=O)NC(=S)Nc1ccccc1NC(=S)NC(=O)OC,inactive,
COCC(=O)N(c1c(C)cccc1C)C(C)C(=O)OC (stereo not given),,20 µM (active)
O=c1n(Cl)c(=O)n(Cl)c(=O)n1Cl,inactive,
CCCN(CC)CC1COC2(CCC(C(C)(C)C)CC2)O1 (stereo not given),,0.0474 µM (active)
COc1ccc(-c2ccccc2)cc1NNC(=O)OC(C)C,inactive,
CS(=O)(=O)c1cc(C(F)(F)F)ccc1C(=O)c1cnoc1C1CC1,inactive,
CO/N=C(/C1=NOCCO1)c1ccccc1Oc1ncnc(Oc2ccccc2Cl)c1F,inactive,
CCCC(=NOCC)C1=C(O)CC(CC(C)SCC)CC1=O (stereo not given),inactive,
CCN(CC)C(=O)C(C)Oc1cccc2ccccc12 (stereo not given),,33 µM (active)
Clc1cccc(C(Cl)(Cl)Cl)n1,inactive,
CCCCOCN(C(=O)CCl)c1c(CC)cccc1CC,inactive,

SMILES,outcome,AC50
CCOc1nc(F)cc2nc(S(=O)(=O)Nc3c(Cl)cccc3Cl)nn12,inactive,
CC(C)Oc1cccc(NC(=O)c2ccccc2C(F)(F)F)c1,inactive,
O=P(O)(O)CCCl,inactive,
CCOC(=O)C(C)OC(=O)c1cc(Oc2ccc(C(F)(F)F)cc2Cl)ccc1[N+](=O)[O-] (stereo not given),,4.61 µM (active)
CC1(C)C(C(=O)OC(C#N)c2cccc(Oc3ccccc3)c2)C1(C)C (stereo not given),inactive,
COP(=O)(OC)O/C(C)=C/C(=O)N(C)C,inactive,
CCCCC(O)(Cn1cncn1)c1ccc(Cl)cc1Cl (stereo not given),inactive,
CCOP(=O)(OCC)Oc1nc(Cl)c(Cl)cc1Cl,inactive,
COc1cc(Cl)c(OC)cc1Cl,inactive,
CCNP(=S)(OC)O/C(C)=C/C(=O)OC(C)C (stereo not given),inactive,
COP(=S)(OC)Oc1ccc([N+](=O)[O-])c(C)c1,inactive,
N#Cc1c(Cl)cccc1Cl,inactive,
CC(C)=CC1C(C(=O)OCc2coc(Cc3ccccc3)c2)C1(C)C (stereo not given),inactive,
Nc1c(Cl)c(F)nc(OCC(=O)O)c1Cl,inactive,
Cn1c(-c2ccccc2)cc(-c2ccccc2)[n+]1C,inactive,
Cc1c(COC(=O)[C@@H]2[C@H](/C=C(\Cl)C(F)(F)F)C2(C)C)cccc1-c1ccccc1,,5.45 µM (active)
N#CN=C1SCCN1Cc1ccc(Cl)nc1,inactive,
CCC(C)n1c(=O)[nH]c(C)c(Br)c1=O (stereo not given),inactive,
CC(C)(C)C(=O)C(Oc1ccc(Cl)cc1)n1cncn1 (stereo not given),inactive,
O=C(O)c1c(Cl)ccc2cc(Cl)cnc12,inactive,
